Key:
Test in all cases: PBM binding z-score (relative to random genomic background probes); higher = stronger binding; sequences stand for … in GC…GCGATTGACAGCGTAGAATGAAGG
[1] = test system: FXR:RXRa (NR concentration 270 nM, RXRa partner concentration 90 nM)
Summary of the method: (§1)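 Each nuclear receptor dimer, without ligand, was incubated for 1 h on custom Agilent 4×180K protein-binding microarrays. Binding was detected with antibodies against each partner (one per run), and scanned fluorescence was regression-normalized. The binding z-scores are referenced to random human genomic background probes.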

[2] = test system: LXRa:RXRa (NR concentration 270 nM, RXRa partner concentration 90 nM)
Summary of the method: as §1

[3] = test system: LXRa homodimer (NR concentration 270 nM)
Summary of the method: as §1

[4] = test system: LXRb:RXRa (NR concentration 270 nM, RXRa partner concentration 90 nM)
Summary of the method: as §1

[5] = test system: LXRb homodimer (NR concentration 270 nM)
Summary of the method: as §1

[6] = test system: PPARg:RXRa (NR concentration 180 nM, RXRa partner concentration 90 nM)
Summary of the method: as §1

[7] = test system: PPARg:RXRa 270nM:90nM, anti-RXR (NR concentration 270 nM, RXRa partner concentration 90 nM)
Summary of the method: as §1

[8] = test system: PPARg:RXRa 30nM:10nM, anti-RXR (NR concentration 30 nM, RXRa partner concentration 10 nM)
Summary of the method: as §1

[9] = test system: PPARg:RXRa 90nM:30nM, anti-RXR (NR concentration 90 nM, RXRa partner concentration 30 nM)
Summary of the method: as §1

[10] = test system: PPARg:RXRa DBDmut IVT, anti-RXR (DBD mutation: RXRa K156A/R161A, NR concentration 270 nM, RXRa partner concentration 90 nM)
Summary of the method: as §1

[11] = test system: PPARg:RXRa IVT, anti-PPARg (NR concentration 270 nM, RXRa partner concentration 90 nM)
Summary of the method: as §1

[12] = test system: PPARg DBDmut:RXRa IVT, anti-PPARg (DBD mutation: PPARg1 K132A/R137A, NR concentration 270 nM, RXRa partner concentration 90 nM)
Summary of the method: as §1

[13] = test system: PPARg DBDmut IVT, anti-PPARg (DBD mutation: PPARg1 K132A/R137A, NR concentration 270 nM)
Summary of the method: as §1

[14] = test system: PPARg homodimer (NR concentration 180 nM)
Summary of the method: as §1

[15] = test system: PXR:RXRa (NR concentration 270 nM, RXRa partner concentration 90 nM)
Summary of the method: as §1

[16] = test system: PXR homodimer (NR concentration 270 nM)
Summary of the method: as §1

[17] = test system: RARa:RXR (NR concentration 270 nM, RXRa partner concentration 90 nM)
Summary of the method: as §1

[18] = test system: RARa homodimer (NR concentration 270 nM)
Summary of the method: as §1

[19] = test system: RARb:RXRa (NR concentration 270 nM, RXRa partner concentration 90 nM)
Summary of the method: as §1

Sequence	PBM binding z-score [1]	PBM binding z-score [2]	PBM binding z-score [3]	PBM binding z-score [4]	PBM binding z-score [5]	PBM binding z-score [6]	PBM binding z-score [7]	PBM binding z-score [8]	PBM binding z-score [9]	PBM binding z-score [10]	PBM binding z-score [11]	PBM binding z-score [12]	PBM binding z-score [13]	PBM binding z-score [14]	PBM binding z-score [15]	PBM binding z-score [16]	PBM binding z-score [17]	PBM binding z-score [18]	PBM binding z-score [19]
TAGCCTAGGTCATTGTGCCAGTATAGTACGCATC	4.04	3.2	1.08	2.51	0.948	2.89	2.79	0.475	2.19	2.37	3.23	-0.0725	0.703	0.97	1.47	0.0622	1.89	-0.0989	3.44
AGAATGAGGTTAAGATTAGGGAAACAGAATACAT	2.33	1.73	0.0443	1.78	-0.185	2.52	2.36	0.986	1.91	2.37	2.53	0.926	1.13	1.38	1.24	0.222	2.11	1.36	1.91
CGAACTATGTCAAGGACAGTGAATCTCCGCACGC	0.0723	-0.232	-0.234	-0.456	-0.269	0.856	0.74	-0.213	0.259	3.57	2.11	-0.346	0.361	0.224	-0.112	0.37	0.29	0.0991	0.88
AGAATGAGGTTACACGTAGATCAGGGAAGAAAGT	2.62	1.97	-0.126	1.74	-0.022	2.84	2.76	0.95	1.91	4.19	3.53	1.09	0.468	1.27	1.36	-0.00272	1.84	0.499	2.07
CCTACTGGGGCAAAGGTCATTGATTCCAATGCTC	4.69	5.21	2.93	4.78	0.406	12	10	9.73	11.1	6.11	7.2	0.312	-0.624	2.42	5.6	0.979	6.37	0.341	4.66
ACCAGCAGGCCAAGGGTCACTCAAGATTAGTCCG	2.48	2.71	-0.066	2.55	-0.909	6.25	6.19	4.57	5.83	-0.293	2.57	-0.621	-0.244	2.32	2.95	-0.192	3.93	0.0192	3.37
GCTGCTAGGTCGACTGATGGTCAGCTAAAGCTCG	-0.376	-0.522	-0.803	-0.528	-1.35	-0.467	-0.365	-0.591	-0.382	1.27	0.463	-1.49	-1.06	-0.687	-0.436	-1.21	0.0289	-1.87	1.37
CGTCCAAGCTCAGCAGGTCAGTGAAAGCGACGTG	-0.394	-0.404	-0.449	0.048	-1.03	-0.464	-0.756	-1.14	-0.879	-0.243	-0.249	-0.634	-0.872	-0.131	0.0588	-0.688	0.234	-0.706	1.45
ACTAGTTGGTCAGCTGAGGTCACACTCAATTCGG	3.79	3.19	2.29	3.64	0.527	1.23	1.94	0.159	1.26	1.55	2.58	0.716	-0.0108	1.84	5.39	1.85	4.51	0.596	3.54
AGTCAAAGTTCAGCACGAGGTAACGTAAAGCACG	4.45	4.19	1.47	2.23	0.567	4.88	5.1	2.2	4.2	-0.116	2.28	0.538	0.124	1.92	3.35	1.01	3.13	1.12	4.66
GCTGCTAGGTCAACTGATGGTCAGCTAGAGCTCG	3.85	2.95	0.128	1.85	0.313	2.7	2.98	0.27	2.01	4.87	3.91	-0.00234	0.522	0.71	1.55	-0.557	2.21	0.274	4.28
CAAACTAGGTCAAAGGTCAAAGCCGAGCCAACCA	8.47	7.19	5.21	7.3	2.55	13.1	11.3	13.6	13	8.36	8.57	2.64	1.45	4.45	6.85	1.41	9.13	2.5	5.94
TCTAGCAGGCCATAGGGTCACTCAAGAGGTACGG	2.31	1.65	-0.243	1.73	-0.428	2.46	3.27	2.5	3.13	1.23	1.69	-1.22	-0.48	0.644	2.43	-0.246	3.69	0.229	2.75
ATATGTAGGTTACATCCGGGTCTTTCAGGCTATG	0.415	2.91	0.384	1.23	0.526	4.92	4.07	1.55	3.34	7.37	7.42	1.99	3.12	1.13	0.703	0.192	0.794	0.548	1.21
TAGCCTAGGTCATTCAGGGGCTAGTATAGAAAGC	4.83	3.69	0.257	2.77	0.83	2.12	2.22	0.575	1.45	1.49	2.56	-0.0413	0.573	1.3	2.36	-0.268	2.79	-0.106	3.76
TGACTGAGGTTAAAGATCAGGGAACGTGGCGTCG	2.91	2.35	-0.224	1.69	-0.22	3.09	3.98	2.03	3.59	-0.162	1.61	0.314	0.079	0.216	2.03	-0.418	2.68	-0.102	2.05
CCTAGTAGGTTATGGGGCATTCAGGCAACGGTGA	0.561	0.515	-0.0293	0.689	-0.176	5.47	5.67	4.4	6.07	4.52	5.34	0.403	-0.728	1.28	0.0613	0.02	0.431	0.456	1.13
CCTAGTTGGTCAAGGTCTCACACGCTATAGGTAC	0.271	0.379	0.569	0.343	0.483	0.786	1.09	0.321	0.561	1.7	1.75	-0.0151	0.765	1.47	0.365	0.749	0.511	1.56	1.48
TAGCCTAGGTCATTGGACCAGTATAGTACGCATC	4.61	3.73	1.02	2.36	0.187	2.88	3.16	1.04	2.07	1.74	3.17	0.686	-0.0362	1.31	1.66	-0.324	2.35	-0.143	3.65
TCTCGGAGGACACGAAAGGTCTGAGCTCGACATC	0.119	-0.119	-0.569	-0.279	-0.889	0.108	1.01	1.92	1.49	1.62	-0.101	-0.378	-0.264	0.204	-0.0379	-0.678	0.227	-0.321	1.7
CCTACTGGGCCAATGTCATTGATCAGTCAAAGCA	-0.931	-0.71	-0.956	-0.421	-0.826	0.865	0.774	-0.129	0.12	3.94	2.99	-0.0732	-0.746	-0.246	-0.427	-0.747	-0.51	-1.11	0.363
TAGCCTCGGTCATTGGGCCAGTATAGTACGCATC	0.733	0.704	0.605	0.0326	-0.0168	0.597	0.0656	-0.712	-0.209	0.608	1.16	-0.424	-0.786	-0.222	-0.491	-0.977	-0.492	-0.437	2.33
CCAGACAGGTGAAAGGTAACTCACTCTGGTACGC	1.02	0.665	-0.00301	0.938	-0.466	6.03	6.05	4.21	6.66	2.36	3.27	-0.16	0.145	1.28	0.983	0.186	1.84	0.159	1.26
TAGCCTAAGTCATGGGCCAGTATACCACGCGAAC	-0.178	-0.0929	-0.218	-0.0253	-0.797	0.437	0.385	-0.251	0.254	-0.872	-0.144	-0.174	-0.856	-0.397	-0.259	-0.135	0.041	-0.286	0.0943
TCTCGGAGGACACGAAGGTCAAAGCTTTCCAGAG	2.68	2.91	2.05	2.91	-0.25	1.14	2.53	2.73	2.51	1.76	1.71	-0.973	-1.26	1.25	3.68	2.71	3.62	0.304	3.66
CCTAGCAGGCCACGGTCACTCAAGCATTTCGCTT	0.26	0.128	-0.0188	0.0634	-0.369	0.0164	0.322	-0.777	-0.122	2.28	1.83	-0.92	-1.29	0.115	-0.147	-0.385	0.307	-0.0441	1.95
GCTGCTCGGTCAACTGATGGTCAGCTAAAGCTCG	0.704	0.751	0.0425	-0.248	-0.201	-0.584	-0.239	-0.686	-0.163	0.634	-0.00578	-0.981	-0.237	-0.156	-0.105	-0.492	0.225	-0.934	2.87
TCATATAGGTAATAGGTGAAAGTCGGTGTGGTAA	1.15	1.11	0.316	1.18	0.0131	6.6	6.84	6.19	7.27	4.73	4.33	0.889	1.42	1.61	0.866	0.435	1.56	1.65	0.581
CATACAGGGTAAGCTAGGCCAGAGTAGGGACGGC	0.167	0.793	-0.335	-0.589	-0.153	0.575	-0.433	-0.335	-0.43	0.432	0.87	-0.00431	-0.34	-0.902	-0.7	-0.446	-0.142	0.0109	0.588

Reference: the supplement of paper PMC6555819
